# Measurements reported in the supplement of paper PMC9588786.
# Values joined by “and” are separate entries in the source; they are usually repeats but may differ in a detail not shown here. Equal values may be shown once. Where a name gives a salt, the structure may show the parent alone. ± gives the standard deviation of the averaged measurements.
# System: HT-1080
# Assay: relative cell viability with RSL3 co-treatment (fraction of control); higher = stronger protection from RSL3-induced ferroptosis (higher viability)
# Conditions: 10 µM
# 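Also: viability read as CCK-8 absorbance at 450 nm in cells co-exposed to the GPX4 inhibitor RSL3, relative to a 0.01% DMSO vehicle control.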
row,SMILES,relative cell viability
1,C[C@H](Nc1ncnc2[nH]cnc12)c1cc2ccc(F)cc2nc1-c1ccccn1,0.59 ± 0.18
2,COc1cc2c(Nc3ccc(NC(=O)c4ccccc4)cc3)ncnc2cc1OCCCN1CCOCC1,0.717 ± 0.23
3,CC(C)NC[C@@H](C(=O)N1CCN(c2ncnc3c2[C@H](C)C[C@H]3O)CC1)c1ccc(Cl)cc1 [Ipatasertib (GDC-0068)],0.697 ± 0.12
4,CCOc1ccn(-c2ccc(F)cc2)c(=O)c1C(=O)Nc1ccc(Oc2ccnc(N)c2Cl)c(F)c1,0.51 ± 0.092
5,COc1cc(Nc2ncc3c(n2)-c2ccc(Cl)cc2C(c2c(F)cccc2OC)=NC3)ccc1C(=O)O [Alisertib (MLN8237)],0.39 ± 0.18
6,O=C(Nc1cccc(Nc2ncc(Br)c(NCCc3cnc[nH]3)n2)c1)N1CCCC1,0.743 ± 0.04
7,O=C1NC(=O)C(c2cnc3ccccn23)=C1c1cn2c3c(cc(F)cc13)CN(C(=O)N1CCCCC1)CC2,0.577 ± 0.015
8,COc1ccc(-c2ccc3ncc4c(c3c2)n(-c2ccc(N3CCNCC3)c(C(F)(F)F)c2)c(=O)n4C)cn1,0.29 ± 0.087
9,CNC(=O)CN1CCC(Oc2cc3c(Nc4cccc(Cl)c4F)ncnc3cc2OC)CC1 [Sapitinib (AZD8931)],0.56 ± 0.095
10,CC(C)CC(NC(=O)C(Cc1ccccc1)NC(=O)C(CCC(N)=O)NC(=O)C(Cc1ccc(O)cc1)NC(=O)C(C)NC(=O)CNC(=O)C(CCCCN)NC(=O)C(Cc1c[nH]c2ccccc12)NC(=O)C(NC(=O)C(Cc1c[nH]c2ccccc12)NC(=O)C(CCCCN)NC(=O)CNC(=O)C(CC(N)=O)NC(=O)C(CCC(=O)O)NC(=O)C(Cc1c[nH]c2ccccc12)NC(=O)C(NC(=O)C(Cc1c[nH]c2ccccc12)NC(=O)C(CO)NC(=O)CNC(=O)C1CCCN1C(=O)C(Cc1c[nH]c2ccccc12)NC(=O)C(CCC(N)=O)NC(=O)C(Cc1ccccc1)NC(=O)CNC(=O)C(N)Cc1c[nH]cn1)C(C)O)C(C)O)C(=O)NC(CCCCN)C(=O)NCC(=O)NCC(=O)NCC(=O)NCC(=O)NC(CO)C(=O)NC(CCCNC(=N)N)C(=O)NC(CCCNC(=N)N)C(=O)NC(CCCNC(=N)N)C(=O)NC(CCCNC(=N)N)C(=O)NC(CCCNC(=N)N)C(=O)NC(CCCNC(=N)N)C(=O)NC(CCCNC(=N)N)C(=O)NC(CCCNC(=N)N)C(=O)NC(CCCNC(=N)N)C(=O)O (stereo unspecified),0.7133 ± 0.0058
11,Cc1ccc(NC(=O)c2ccc(CN3CCN(C)CC3)cc2)cc1Nc1nccc(-c2cccnc2)n1 [Imatinib Mesylate (STI571)],0.733 ± 0.17
12,C[C@H]1[C@H](C)CC[C@]2(C(=O)O)CC[C@]3(C)C(=CC[C@@H]4[C@@]5(C)C[C@@H](O)[C@H](O)[C@@](C)(CO)[C@@H]5CC[C@]43C)[C@H]12 [Asiatic Acid],0.58 ± 0.14
13,S=C(NCc1ccc2c(c1)OCO2)N1CCN(c2ncnc3c2oc2ccccc23)CC1 [Amuvatinib (MP-470)],0.55 ± 0.072
14,Cc1cc(Nc2cc(N3CCN(C)CC3)nc(/C=C/c3ccccc3)n2)n[nH]1,0.203 ± 0.1
15,Cc1ccc(F)c(NC(=O)Nc2ccc(-c3cccc4[nH]nc(N)c34)cc2)c1 [Linifanib (ABT-869)],0.36 ± 0.046
16,O=C(c1ccc(Nc2nccc(-c3cc4ccccc4s3)n2)cc1)N1CCC(N2CCCC2)CC1 [IKK-16 (IKK Inhibitor VII)],0.277 ± 0.038
17,CN(c1ncccc1CNc1nc(Nc2ccc3c(c2)CC(=O)N3)ncc1C(F)(F)F)S(C)(=O)=O,0.763 and 0.527
18,NC(=O)Nc1cc(-c2cccc(F)c2)sc1C(=O)N[C@H]1CCCNC1,0.55 ± 0.01
19,Cc1c(Cn2c(C)nc3c(C(=O)O)cc(N4CCOCC4)cc32)cccc1C(F)(F)F,0.823 ± 0.045
20,"C=CC(=O)Nc1cccc(Nc2nc(Nc3ccc(N4CCN(C(C)=O)CC4)cc3OC)ncc2C(F)(F)F)c1 [Rociletinib (CO-1686, AVL-301)]",0.573 ± 0.2
21,CC(C)n1nc(-c2ccc3oc(N)nc3c2)c2c(N)ncnc21,0.787 ± 0.058
22,N=C(N)NC(=N)NCCc1ccccc1 [Phenformin HCl],0.877 ± 0.042
23,O=C1NC(=O)/C(=C/c2ccc3c(c2)OC(F)(F)O3)S1,0.82 ± 0.07
24,Cc1ccc(Nc2nccc(N(C)c3ccc4c(C)n(C)nc4c3)n2)cc1S(N)(=O)=O [Pazopanib],0.71 ± 0.12
25,COc1cc(Nc2ncc(F)c(Nc3ccc4c(n3)NC(=O)C(C)(C)O4)n2)cc(OC)c1OC,0.88 ± 0.095
26,CCCCCCCCCCCCCCCCCCOP(=O)([O-])OC1CC[N+](C)(C)CC1 [Perifosine (KRX-0401)],0.463 ± 0.18
